Assay results published in PubChem BioAssay (Tox21).
Inconclusive results are not listed. The source made the active and inactive calls. The call rests on the fitted dose curve; in most records, active means well fitted activation curve with a large enough effect in the signal ratio in the repeat runs (not every such curve was filed as active); inconclusive means weak or mixed curves; inactive means flat fitted curve, though single readings scatter; the % refers to the signal ratio.

experiment: qHTS assay to identify small molecule agonists of the TGF-beta/Smad signaling pathway (AID 1346859); details: SBE-bla HEK293T, TGF-beta/Smad beta-lactamase reporter, 5 h; series mostly up to 76.8 µM; activation: at the top concentration
Excerpt: U.S. Tox21 Program National Center for Advancing Translational Sciences [NCATS] NIH Chemical Genomics Center [NCGC] U.S. Environmental Protection Agency [EPA] National Institutes of Environmental Health Sciences [NIEHS] National Toxicology Program [NTP] U.S. Food and Drug Administration [FDA] Tox21 Assay Overview: Transforming growth factor beta (TGF-beta) superfamily consists of a large number of structurally related dimeric proteins that act as hormones or local mediators in regulating a wide range of biological functions. This superfamily includes TGF-betas themselves, the bone morphogenetic proteins (BMPs) and the activins. These ligands induce oligomerization of serine/threonine receptor kinases and phosphorylate the cytoplasmic signaling molecules of Smad protein family. CellSensor SBE-bla HEK 293T cell line (Life Technologies, Carlsbad, CA), responsive to TGF-beta was used to screen Tox21 10K compound library for identification of agonists/antagonists of the Smad signaling pathway. This cell line contains a beta-lactamase reporter gene under control of the Smad binding element (SBE) stably integrated into HEK 293T cells.
Tox21 Assay Protocol Summary: SBE-bla HEK 293T cells were dispensed at 4,000/well in 6 uL of assay medium into black wall/clear-bottom 1536-well plates using a Multidrop Combi (ThermoFisher Scientific, Waltham, MA) dispenser. After the assay plates were incubated at 37 C and 5% CO2 for an overnight, 23 nL of compounds dissolved in DMSO, positive controls or DMSO only was transferred to the assay plate by a Pintool station (Kalypsys, San Diego, CA). The assay plates were incubated at 37 C and 5% CO2 for 5 hr. One uL of LiveBLAzer B/G FRET substrate (Life Technologies) was added using a Flying Reagent Dispenser (Aurora Discovery, San Diego, CA) and the plates were incubated at room temperature for 2 hr. Fluorescence intensity (405 nm excitation, 460 nm and 530 nm emissions) was measured using an Envision plate reader (PerkinElmer, Shelton, CT).
On the % scale 0 is the no-effect control and ±100 the full control effect.

Row | SMILES | activation
1 | O=C(O)c1ccco1 | 2.74% (inactive)
2 | COc1cc2nc(N3CCN(C(=O)C4COc5ccccc5O4)CC3)nc(N)c2cc1OC (stereo not given) | -1.86% [at 35.3 µM] (inactive)
3 | CC(C)(O)c1ccc(CNC(=O)c2cccnc2Oc2ccc(F)cc2)cc1 | -4.1% (inactive)
4 | CCCCC(CC)COC(=O)CCCCCCCCC(=O)OCC(CC)CCCC (stereo not given) | 0.262% (inactive)
5 | COc1ccc(C(=O)c2ccc(OC)cc2O)c(O)c1 | -11.6% (inactive)
6 | O=C(CS)Nc1ccccc1 | -0.51% [at 35.3 µM] (inactive)
7 | CCC(C)(C)CC | 0.545% (inactive)
8 | CCO[Si](CCCCl)(OCC)OCC | -1.79% (inactive)
9 | CCOC(=O)C1=C[C@]2(CC)CCCN3CCc4c(n1c1ccccc41)[C@@H]32 | 9.62% [at 35.3 µM] (inactive)
10 | C[N+]1(CC2COC(c3ccccc3)(C3CCCCC3)O2)CCCCC1 (stereo not given) | -5.6% [at 35.3 µM] (inactive)
11 | COC(C)(C)CCO | 2.18% (inactive)
12 | Clc1ccc2c(c1)CCc1cccnc1C2=C1CCNCC1 | 2.45% [at 35.3 µM] (inactive)
13 | COc1ccc(C)cc1[N+](=O)[O-] | -3.11% (inactive)
14 | CCOc1ccc(N)c([N+](=O)[O-])c1 | -1.07% (inactive)
15 | Cc1ncc(CO)c(C=O)c1O | -6.11% [at 35.3 µM] (inactive)
16 | Nc1ncn([C@H]2C[C@H](O)[C@@H](CO)O2)c(=O)n1 | -3.17% [at 35.3 µM] (inactive)
17 | CCCCCCc1ccc(-c2ccc(C#N)cc2)cc1 | 9.62% (inactive)
18 | CCN(CC)c1ccc2c(-c3ccccc3C(=O)O)c3ccc(=[N+](CC)CC)cc-3oc2c1 | 0.398% (inactive)
19 | CN(C)CCN(Cc1ccccc1)c1ccccn1 | 0.648% [at 35.3 µM] (inactive)
20 | CCCCC(CC)COC(=O)COc1ccc(Cl)cc1Cl (stereo not given) | -5.55% (inactive)

Row | SMILES | activation
21 | CC(=O)NO | -3.93% [at 35.3 µM] (inactive)
22 | CN1CCN(C(c2ccccc2)c2ccccc2)CC1 | 0.615% [at 35.3 µM] (inactive)
23 | C/C=C/C=C/CO | -4.77% (inactive)
24 | Nc1ccccc1S(=O)(=O)c1ccccc1 | -0.769% (inactive)
25 | O=CC1CC=CCC1 (stereo not given) | -4.19% (inactive)
26 | C[C@@H](c1ncncc1F)C(O)(Cn1cncn1)c1ccc(F)cc1F (stereo not given in full) | -2.51% [at 35.3 µM] (inactive)
27 | CC1OC(=O)C(C)OC1=O (stereo not given) | -0.236% (inactive)
28 | CCOC(=O)NCCOc1ccc(Oc2ccccc2)cc1 | 6.74% (inactive)
29 | CCCCCCCCCc1ccc(OCCOCCO)cc1 | -2.3% [at 35.3 µM] (inactive)
30 | CCCCc1ncc(/C=C(\Cc2cccs2)C(=O)O)n1Cc1ccc(C(=O)O)cc1 | 2.07% [at 35.3 µM] (inactive)
31 | O=C(Nc1ccc(S(=O)(=O)N2CCOCC2)cc1)c1cc(Cl)ccc1NS(=O)(=O)c1ccc(Cl)s1 | -2.7% [at 35.3 µM] (inactive)
32 | COc1cc2nc(Cl)nc(N)c2cc1OC | 0.0831% [at 35.3 µM] (inactive)
33 | CC(CC=O)c1ccccc1 (stereo not given) | -0.193% (inactive)
34 | COC(C)OC | -1.13% (inactive)
35 | C=C1C(=C/C=C2\CCC[C@]3(C)[C@@H]([C@H](C)/C=C/[C@@H](O)C4CC4)CC[C@@H]23)C[C@@H](O)C[C@@H]1O | -0.407% [at 35.3 µM] (inactive)
36 | CCCCCC[C@@H](O)C/C=C\CCCCCCCC(=O)OC | -7.52% (inactive)
37 | O=C(O)c1ccc(S(=O)(=O)O)cc1C(=O)O | -1.38% (inactive)
38 | OC(C#CCN1CCCC1)(c1ccccc1)c1ccccc1 | 0.216% [at 35.3 µM] (inactive)
39 | CCNc1cc(O)ccc1C | -6.71% (inactive)
40 | N=c1ccn2c(n1)O[C@H]1[C@H](O)[C@@H](CO)O[C@H]12 | 1.23% (inactive)
